Shown are actives, neighbours in structure and some others; about 4.1% of the full set was active somewhere.
CFTR F508del cor – correctors of CFTR F508del function in bronchial epithelial cells; CFBE cells, YFP halide quenching; stimulated with forskolin plus potentiator P3; % fluorescence drop versus neutral controls; activity (quench increase), % at 7.58 µM; actives 0.36% (n = 350,000);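 active = mean added fluorescence quench of at least 8% versus neutral control, with both replicates also reaching 8%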;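 also: cells transiently co-express mutant CFTR-F508del with the halide-sensitive YFP; corrector assay measuring rescue of mutant channel to the surface after 24 h compound exposure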
Env fusion inh – inhibitors of HIV Env-mediated cell fusion; HeLa-JRFL Env/CEM21 cell fusion, luciferase; inhibition, % at 12.3 µM; actives 1.1% (n = 360,000); AID 651610;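 active = mean replicate inhibition score of at least 50 and every replicate individually at or above 50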;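 also: 0% = plate neutral controls and 100% = maraviroc near 300 nM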
CASP6 VEID inh – caspase-6 (human) enzyme inhibition. actives 0.53% (n = 350,000). inhibition, % at 12.5 µM. purified caspase-6, Z-VEID-R110 cleavage fluorescence. P55212;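 active = mean inhibition across replicates at least about 35%, with every replicate also reaching that limit, limit read from the data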;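 also: 0% = median of neutral control wells and 100% = no fluorescence left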
Target sequence (P55212 24-179 limits assumed): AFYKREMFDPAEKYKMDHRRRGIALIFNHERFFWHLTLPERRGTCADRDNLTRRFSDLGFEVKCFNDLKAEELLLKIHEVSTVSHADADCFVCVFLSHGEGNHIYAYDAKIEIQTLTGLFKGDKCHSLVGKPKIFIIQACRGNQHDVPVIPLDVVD
Target sequence (P55212 194-293 limits assumed): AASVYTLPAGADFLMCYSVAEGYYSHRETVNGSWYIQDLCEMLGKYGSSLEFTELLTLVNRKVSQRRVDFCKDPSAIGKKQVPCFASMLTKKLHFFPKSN
ALR inh – inhibitors of human sulfhydryl oxidase ALR; P55789; purified ALR, DTT oxidation, H2O2 HRP-luminol luminescence; inhibition, % (no concentration beside the values); actives 3.8% (n = 290,000); AID 485317;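 active = mean replicate inhibition above about 79%, with every replicate also reaching it, limit read from the data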
Target sequence (P55789 whole entry, looked up): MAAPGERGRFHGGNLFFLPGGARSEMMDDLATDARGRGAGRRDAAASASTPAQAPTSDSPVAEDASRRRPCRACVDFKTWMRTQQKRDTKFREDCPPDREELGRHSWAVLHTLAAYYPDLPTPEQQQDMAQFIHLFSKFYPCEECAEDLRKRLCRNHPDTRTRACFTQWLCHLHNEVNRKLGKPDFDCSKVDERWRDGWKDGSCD
NSD2 inh – NSD2 (human) methyltransferase inhibition; actives 0.54% (n = 310,000); NSD2 peptide methylation, AlphaScreen, 120 min; inhibition, % at 12.5 µM; O96028; in the data active = inhibition above about 50%
PglD inh – blocks C. jejuni PglD acetyltransferase activity; purified PglD enzyme, DTNB colorimetric CoA detection; actives 0.098% (n = 360,000); inhibition, % at 12.5 µM; in the data active = inhibition above about 16%, passing the limit was not always enough
The depositor's hits bear a star; x = no result given; [ ] = remark or other dose.

SMILES	CFTR F508del cor	Env fusion inh	CASP6 VEID inh	ALR inh	NSD2 inh	PglD inh
CC(C)c1ccc(NC(=O)CSc2nc3ncccc3[nH]2)cc1	0	-1	1	55	-2	-1
O=C(CSc1nc(=O)n(CCCN2CCOCC2)c2c1CCCC2)Nc1ccc(F)cc1	2	-3	-4	28	-2	0
CCOC(=O)CSc1nc2cc(C(=O)OC)ccc2c(=O)n1CCN1CCOCC1	x	50	2	x	-4	-1
O=C1N=C(c2ccccc2)C(c2ccccc2)N1 (stereo unspecified)	x	44	x	99*	3	3
Cc1ccc(S(=O)(=O)N(C)C[C@H]2Oc3ccc(NS(=O)(=O)c4ccc(F)cc4)cc3CC(=O)N([C@H](C)CO)C[C@H]2C)cc1	-1	-6[16.7 µM]	0	x	x	1
Cc1cc(N)n(-c2ccc(Oc3ccccc3)c(S(=O)(=O)O)c2)n1	0	-4	38*	x	38	x
Cc1ccc(C(=O)CSC2=C(C#N)C(c3ccco3)CC(=O)N2)c(C)c1 (stereo unspecified)	x	-18	x	92*	8	-2
O=S(=O)(Nc1ccc(C(O)(C(F)(F)F)C(F)(F)F)cc1)c1ccc(-c2ccccc2)s1	x	x	x	x	17	x
COc1ccccc1NC(=O)c1ccccc1S(=O)(=O)c1ccc([N+](=O)[O-])cc1	-1	-5	40*	-19	3	-1
O=C(O)c1cccc(N/N=C(\N=Nc2ccccc2)c2ccccc2)c1	2	-7	-3	98*	x	1
Cc1cc(NS(=O)(=O)c2ccc(Nc3nc(-c4ccc(C)c(C)c4)cs3)cc2)no1	x	3	x	31	36	x
CC(=S)/C=C1\Sc2ccccc2N1C	0	x	-1	83*	x	-7
COC(=O)CCCC1=CC2=CC(=O)C(C)(OC(=O)c3cccs3)C(=O)C2=CN1Cc1ccco1 (stereo unspecified)	-2	-33	47*	-42	x	5
COc1ccccc1C(NC(=O)CC(C)C)c1c(O)ccc2ccccc12 (stereo unspecified)	0	5	-1	-105	-3	-1
COc1ccccc1NC(=O)CSc1c2c(nc3ccccc13)CCC2	x	x	x	99*	5	x
CC(/C=N/n1c(-c2ccco2)n[nH]c1=S)=C\c1ccco1	x	-1	x	69	10	x
CCNC(=O)[C@H]1[C@H](CO)[C@H]2Cn3c(ccc(-c4ccccc4F)c3=O)[C@@H]1N2S(C)(=O)=O	-4	x	-1	x	x	x
COC(=O)CSC1=C(C#N)C(c2ccc(C)o2)CC(=O)N1 (stereo unspecified)	9.7*	-14	0	1	-2	-5
Cc1ccc(C(=O)CC(SCC(=O)O)c2ccc([N+](=O)[O-])cc2)cc1 (stereo unspecified)	-1	3	5	99*	10	x
O=C(NC1CCCC1)C(c1ccncc1)N(C(=O)c1csnn1)c1ccc(F)cc1 (stereo unspecified)	1	6	0	-3	x	2
c1cn2c(NC3CCCC3)c(-c3ccc(N4CCOCC4)cc3)nc2cn1	-1	-33	2	99*	x	-4
COC(=O)C[C@H]1CC[C@H]2[C@@H](COc3ccc(NS(=O)(=O)c4ccccc4Cl)cc3C(=O)N2C)O1	-1	9[16.7 µM]	2	x	x	x
CCOc1ccc(Nc2nc(Cc3nnc(SCC(=O)O)o3)cs2)cc1	x	x	x	87*	7	-3
C[C@@H]1CN([C@@H](C)CO)C(=O)c2cc(NC(=O)Cc3ccccc3)ccc2O[C@@H](C)CCCCO[C@H]1CN(C)C(=O)c1ccccc1	0	3[16.7 µM]	-1	x	x	-3
CCOc1cc(/C=N/Nc2cccc(C(=O)O)c2)ccc1OC(=O)c1ccccc1	-1	65*	12	x	6	x
SMILES	CFTR F508del cor	Env fusion inh	CASP6 VEID inh	ALR inh	NSD2 inh	PglD inh
CC1(C)C2CCC1(C)C(OCCNCCOC(=O)Nc1ccccc1)C2 (stereo unspecified)	-3	69*	4	-12	14	0
Cc1ccc(NC2CCCN(C(=O)c3cccnc3)C2)cc1C (stereo unspecified)	-3	x	-5	93*	-2	5
COc1ccccc1CNC(=O)C[C@H]1CC[C@@H]2[C@H](COc3ccc(NC(=O)Nc4ccc(F)c(F)c4)cc3C(=O)N2C)O1	-2	x	x	x	x	-4
Cc1ccccc1NCCC(=O)Nc1ccc(F)cc1	-2	-5	1	99*	1	7
Cc1ccn2c(=O)nc(SCC(=O)N3CCC(C)CC3)nc2c1	0	15	52*	-4	4	-3
Cc1ccc(S(=O)(=O)Nc2ccc3c(c2)C(=O)N([C@@H](C)CO)C[C@H](C)[C@@H](CN(C)C(=O)Nc2c(C)noc2C)O3)cc1	-1	-18[16.7 µM]	x	x	x	3
O=C(COC(=O)c1cc[n+]([O-])cc1)Nc1ccc(Br)cc1	-3	x	1	-1	-6	1
C[C@H](O)C#Cc1cnc2c(c1)C(=O)N([C@H](C)CO)C[C@H](C)[C@@H](CN(C)Cc1cccc(C(=O)O)c1)O2	1	-13[16.7 µM]	-3	x	x	1
COCC(=O)N1CC2(C1)CN(C(=O)c1ccccn1)[C@@H](CO)c1c2c2ccc(OC)cc2n1C	0	x	x	x	x	x
O=C(Cc1ccncc1)NCC[C@H]1CC[C@@H](NC(=O)C2CCCC2)[C@H](CO)O1	0	1[16.7 µM]	0	x	x	2
O=C(C[C@H]1CC[C@@H]2[C@H](COC[C@H](O)CN2C(=O)Nc2ccc3c(c2)OCO3)O1)N1CCN(c2ccccc2)CC1	1	x	-10	x	x	1
O=C(NCCCN1CCCC1=O)c1cc(S(=O)(=O)N2CCOCC2)c(Cl)cc1Cl	17*	19	4	x	1	7
CCCC(=O)N1CCc2cc(-c3nc(N)sc3C)ccc21	x	-302	x	98*	-5	3
O=C(CSc1cnc2ccccc2n1)c1ccc(F)cc1	-1	-26	1	97*	-4	x
CC(=O)N1CC2(C1)[C@@H](c1ccccc1)[C@@H](CO)N2Cc1cc(F)ccc1F	-2	x	-2	x	x	x
N=C1/C(=C\c2ccc(SCc3ccccc3)o2)C(=O)N=C2SC(CC(=O)N3CCOCC3)=NN12	-2	-5	7	98*	2	x
CCOc1ccc(S(=O)(=O)Nc2cc(Cl)ccc2O)cc1	x	x	x	28	x	1
COc1cc(C(=O)NCC(c2cccnc2)N2CCN(c3ccc(F)cc3)CC2)cc(OC)c1OC (stereo unspecified)	-3	-30	-6	55	-1	x
CCCC(=O)Nc1ccc(NC(=O)Cc2ccccc2)cn1	x	x	x	99*	2	-2
O=C(/C=C/c1ccc(Br)o1)OCc1nc2ccsc2c(=O)[nH]1	x	x	38*	-15	x	7
O=C(CSCc1ccc([N+](=O)[O-])cc1)NC1CCCCCC1	0	33	-2	99*	-4	x
CCN(CC)c1ccc(C(=O)N/N=C(\C)c2ccc(O)cc2)cc1	x	11	-1	94*	0	x
COc1ccc2c3c(n(C)c2c1)[C@H](CO)N(C(=O)CN(C)C)CC31CN(S(C)(=O)=O)C1	-1	x	x	x	x	x
